Assay results reported in the supplement of paper PMC7156485.

Each compound was assayed on TDF (assay: H1.0 immunofluorescence intensity relative to DMSO (% of DMSO); higher = stronger H1.0 induction, active = 120 or more). Details: concentration: 10 µM; 24 h.
How it was run: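 Cell number or H1.0 nuclear intensity appears as percent of the plate control, based on the median of replicates. Measurements came from HCC1569 and TDF cells exposed in triplicate to compounds at 10 µM for 24 h at 37 °C, then imaged in six fields per well at ×10. Positional effects were smoothed out of HCC1569 values.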
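Also: TDF is a line of transformed human dermal fibroblasts of mesenchymal origin.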

H1.0 immunofluorescence intensity, inactive:
COc1cc(/C=C/C(=O)CC(=O)/C=C/c2ccc(O)cc2)ccc1O 98.3
CCCCOc1cc(CC2CNC(=O)N2)ccc1OC (stereo unspecified) 85.3
CCOC(=O)C1=CC2(CC)CCCN3CCc4c(n1c1ccccc41)C32 (stereo unspecified) [Vinpocetine] 93.2
N[C@H](CCC(=O)NCS(=O)(=O)O)C(=O)O [gamma-D-Glutamylaminomethylsulfonic acid] 96.1
COc1cc2c(cc1OC)C1C(=O)c3ccc4c(c3OC1CO2)C=CC(C)(C)O4 (stereo unspecified) [Degeulin] 106
Cc1ccc(S(=O)(=O)NC(=O)NN2CCCCCC2)cc1 [Tolazamide] 93.2
COc1cc2c(cc1OC)C(c1ccccc1)CN(C)CC2.O=C(O)C=CC(=O)O (stereo unspecified) 94.3
CCCC1CC(C(=O)NC(C(C)O)C2OC(SC)C(O)C(O)C2O)N(C)C1 (stereo unspecified) [Lincomycin] 93.1
O=c1cc(N2CCOCC2)nc2c3ccccc3ccn12 94.7
CN(C)C(=S)NN=C(c1ccccn1)c1ccccn1 [(Z)-di(2-pyridinyl)methanone N,N-dimethylthiosemicarbazone] 107
CCCCc1nc(Cl)c(CO)n1Cc1ccc(-c2ccccc2-c2nnn[n-]2)cc1.[K+] [Losartan potassium] 98.1
O=c1cc(-c2ccccc2)oc2cc(O)cc(O)c12 [Chrysine] 93.8
CC1OC(OCC2OC(Oc3cc(O)c4c(c3)OC(c3ccc(O)cc3)CC4=O)C(O)C(O)C2O)C(O)C(O)C1O (stereo unspecified) [Narirutin] 94.7
CC(C)(ON=C(C(=O)NC1C(=O)N2C(C(=O)[O-])=C(C[n+]3ccccc3)CSC12)c1csc(N)n1)C(=O)O (stereo unspecified) [Ceftazidime] 90.2
CC(=O)OC1(C(C)=O)CCC2C3C=C(Cl)C4=CC(=O)C5CC5C4(C)C3CCC21C (stereo unspecified) [Cyproterone Acetate] 103
COc1cc(O)c2c(c1)oc(=O)c1c3cc(O)c(O)cc3oc21 [Wedelolactone] 101
CCC(C)(C)c1ccc(CC(C)CN2CC(C)OC(C)C2)cc1 (stereo unspecified) [Amorolfine] 94.6
COc1ccccc1OCC(O)CN1CCN(CC(=O)Nc2c(C)cccc2C)CC1.Cl.Cl (stereo unspecified) [Ranolazine.2HCl] 94.2
CCN(CC)CCNC(=O)c1cc(S(C)(=O)=O)ccc1OC.Cl [Tiapride hydrochloride] 96.7
CCCNCC(O)COc1ccccc1C(=O)CCc1ccccc1.Cl [(S)-(-)-propafenone hydrochloride] 90.3
O=C(O)CO.[NH2-].[NH2-].[Pt+2] [Nedaplatin] 96.9
O=[N+]([O-])c1cc(S(=O)(=O)Nc2ccc(O)c3ccccc23)ccc1Cl [4-chloro-N-(4-hydroxy-1-naphthyl)-3-nitrobenzenesulfonamide] 106
CCOC(=O)c1c2c3c(cccc3[nH]c1=O)C(=O)c1ccccc1-2 94.2
C1COC(NC(C2CC2)C2CC2)=N1.O=P(O)(O)O [Rilmenidine phosphate] 88.5
CCCCCCCCC=CCCCCCCCCC(=O)O [10(E)-Nonadecenoic acid] 97.4
Nc1ncnc2c1ncn2C1CCCC1 [9-cyclopentyladenine] 95.1
CC[C@H](C(=O)Nc1ccccc1N1CCCC1)c1ccccc1 [(2S)-2-Phenyl-N-[2-(1-pyrrolidinyl)phenyl]butanamide] 96.1
CCCCCCCCC=CCC=CCC=CCCCC(=O)NCCO [Mead ethanolamide] 108
CCCCCOc1ccccc1C(O)CC#CCCCC(=O)OC (stereo unspecified) 93
CN1CCCN=C1C=Cc1cccs1.O=C(O)c1cc2ccccc2c(Cc2c(O)c(C(=O)O)cc3ccccc23)c1O [Pyrantel Pamoate] 88.8
C[C@H](C#Cc1ccc(Cc2ccc(F)cc2)s1)N(O)C(N)=O 100
